Laboratory results taken from the supplement of paper PMC11732987, “Enantioselective OTUD7B fragment discovery through chemoproteomics screening and high-throughput optimisation” (Communications Chemistry, 2025).

Assays:
Test in all cases: log2 ratio of Biotin-Ahx-Ub-VS probe labelling (fragment/DMSO); higher = less target engagement (more negative = stronger competition), active = hit call of the paper (q ≤ 0.05, log2 ratio ≤ -1)
Details in all cases: compound concentration: 200 uM; treatment time: 3 h
USP34 = USP34 (UniProt Q70CQ2)
How it was run: (§1)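 Each value is an average log2 ratio of fragment to vehicle, tested by unpaired t-test. The underlying Spectronaut label-free quantities were global-median-normalised, and only proteins with ≥2 unique peptides were included. Triplicate HEK293T lysate samples (495 µg) were exposed to fragment at 200 µM or vehicle for 3 h, then to Biotin-Ahx-Ub-VS at 0.5 µM final for 1 h, before NeutrAvidin enrichment of labelled DUBs, LysC and trypsin digestion, and diaPASEF LC-MS/MS.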

USP36 = target: T1, USP36 (UniProt Q9P275)
T1 sequence (whole entry): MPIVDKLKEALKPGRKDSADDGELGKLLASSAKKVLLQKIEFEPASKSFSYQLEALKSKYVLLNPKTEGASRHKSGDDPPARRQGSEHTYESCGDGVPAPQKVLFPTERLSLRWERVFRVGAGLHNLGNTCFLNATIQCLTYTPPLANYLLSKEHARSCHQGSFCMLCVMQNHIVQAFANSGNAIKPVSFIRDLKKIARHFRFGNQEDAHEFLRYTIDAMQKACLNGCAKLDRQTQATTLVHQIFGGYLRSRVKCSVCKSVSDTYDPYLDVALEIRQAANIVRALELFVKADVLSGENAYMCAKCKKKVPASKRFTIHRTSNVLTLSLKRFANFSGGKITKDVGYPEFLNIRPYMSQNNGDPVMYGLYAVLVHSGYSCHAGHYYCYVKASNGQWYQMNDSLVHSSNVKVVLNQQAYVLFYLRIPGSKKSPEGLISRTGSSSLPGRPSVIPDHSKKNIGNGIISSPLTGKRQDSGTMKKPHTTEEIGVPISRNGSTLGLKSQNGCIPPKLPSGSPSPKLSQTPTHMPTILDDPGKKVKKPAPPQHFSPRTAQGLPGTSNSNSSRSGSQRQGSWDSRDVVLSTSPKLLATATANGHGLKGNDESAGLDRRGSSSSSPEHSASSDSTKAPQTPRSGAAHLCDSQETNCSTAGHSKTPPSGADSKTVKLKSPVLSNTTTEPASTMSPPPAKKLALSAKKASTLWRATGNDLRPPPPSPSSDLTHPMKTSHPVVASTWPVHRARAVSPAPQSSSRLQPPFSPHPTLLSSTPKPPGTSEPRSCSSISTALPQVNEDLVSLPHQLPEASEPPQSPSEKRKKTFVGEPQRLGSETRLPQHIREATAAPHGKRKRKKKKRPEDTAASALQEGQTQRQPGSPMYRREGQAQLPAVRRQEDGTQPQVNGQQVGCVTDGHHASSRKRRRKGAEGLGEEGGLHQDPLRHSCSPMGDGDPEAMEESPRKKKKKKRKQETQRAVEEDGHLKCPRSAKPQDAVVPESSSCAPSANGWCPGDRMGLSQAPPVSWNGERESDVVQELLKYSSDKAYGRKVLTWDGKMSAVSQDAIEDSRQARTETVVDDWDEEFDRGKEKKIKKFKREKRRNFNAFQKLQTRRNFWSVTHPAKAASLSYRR
How it was run: as §1

USP38 = target: T2, USP38 (UniProt Q8NB14)
T2 sequence (whole entry): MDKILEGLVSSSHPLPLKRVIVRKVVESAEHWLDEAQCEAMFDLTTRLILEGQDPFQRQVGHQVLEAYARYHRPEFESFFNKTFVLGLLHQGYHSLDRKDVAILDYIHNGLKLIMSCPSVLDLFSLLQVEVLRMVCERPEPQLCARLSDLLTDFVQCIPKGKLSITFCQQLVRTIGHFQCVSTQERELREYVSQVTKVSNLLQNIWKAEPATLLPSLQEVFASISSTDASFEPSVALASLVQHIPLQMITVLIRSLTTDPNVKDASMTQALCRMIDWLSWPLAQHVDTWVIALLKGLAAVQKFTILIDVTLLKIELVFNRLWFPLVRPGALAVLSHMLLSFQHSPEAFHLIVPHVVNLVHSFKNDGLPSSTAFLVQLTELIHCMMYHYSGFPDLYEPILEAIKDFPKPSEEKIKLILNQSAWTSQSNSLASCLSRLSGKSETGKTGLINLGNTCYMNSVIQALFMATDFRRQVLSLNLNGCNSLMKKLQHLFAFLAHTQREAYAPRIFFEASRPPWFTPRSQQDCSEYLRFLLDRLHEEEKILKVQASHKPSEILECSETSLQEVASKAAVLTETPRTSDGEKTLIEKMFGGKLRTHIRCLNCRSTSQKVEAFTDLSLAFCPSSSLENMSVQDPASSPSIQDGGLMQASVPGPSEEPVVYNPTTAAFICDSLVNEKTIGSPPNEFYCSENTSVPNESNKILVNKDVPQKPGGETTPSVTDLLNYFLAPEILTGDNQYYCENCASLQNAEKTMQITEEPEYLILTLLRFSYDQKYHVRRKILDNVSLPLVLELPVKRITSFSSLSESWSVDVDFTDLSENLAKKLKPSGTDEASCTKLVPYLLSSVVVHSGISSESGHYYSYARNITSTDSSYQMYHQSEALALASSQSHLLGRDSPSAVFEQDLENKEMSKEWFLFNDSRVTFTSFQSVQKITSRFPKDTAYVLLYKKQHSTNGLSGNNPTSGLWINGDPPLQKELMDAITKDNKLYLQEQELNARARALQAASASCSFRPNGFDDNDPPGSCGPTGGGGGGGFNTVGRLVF
How it was run: as §1

USP39 = target: T3, USP39 (UniProt Q53GS9)
T3 sequence (whole entry): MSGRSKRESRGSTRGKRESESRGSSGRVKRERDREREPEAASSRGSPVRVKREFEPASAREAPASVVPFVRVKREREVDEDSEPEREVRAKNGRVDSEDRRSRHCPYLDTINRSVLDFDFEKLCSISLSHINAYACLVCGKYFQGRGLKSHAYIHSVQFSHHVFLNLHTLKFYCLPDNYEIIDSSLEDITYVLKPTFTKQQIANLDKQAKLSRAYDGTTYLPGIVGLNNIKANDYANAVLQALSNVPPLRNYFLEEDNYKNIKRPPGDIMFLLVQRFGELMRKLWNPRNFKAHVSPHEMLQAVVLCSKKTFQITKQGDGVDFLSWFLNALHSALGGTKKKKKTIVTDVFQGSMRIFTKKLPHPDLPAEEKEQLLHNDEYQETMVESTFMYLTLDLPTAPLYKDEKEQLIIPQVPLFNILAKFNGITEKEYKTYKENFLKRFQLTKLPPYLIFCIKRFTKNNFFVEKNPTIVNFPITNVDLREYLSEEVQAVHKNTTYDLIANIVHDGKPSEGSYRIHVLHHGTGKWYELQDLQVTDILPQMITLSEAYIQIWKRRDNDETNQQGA
How it was run: as §1

USP4 = target: T4, USP4 (UniProt Q13107)
T4 sequence (whole entry): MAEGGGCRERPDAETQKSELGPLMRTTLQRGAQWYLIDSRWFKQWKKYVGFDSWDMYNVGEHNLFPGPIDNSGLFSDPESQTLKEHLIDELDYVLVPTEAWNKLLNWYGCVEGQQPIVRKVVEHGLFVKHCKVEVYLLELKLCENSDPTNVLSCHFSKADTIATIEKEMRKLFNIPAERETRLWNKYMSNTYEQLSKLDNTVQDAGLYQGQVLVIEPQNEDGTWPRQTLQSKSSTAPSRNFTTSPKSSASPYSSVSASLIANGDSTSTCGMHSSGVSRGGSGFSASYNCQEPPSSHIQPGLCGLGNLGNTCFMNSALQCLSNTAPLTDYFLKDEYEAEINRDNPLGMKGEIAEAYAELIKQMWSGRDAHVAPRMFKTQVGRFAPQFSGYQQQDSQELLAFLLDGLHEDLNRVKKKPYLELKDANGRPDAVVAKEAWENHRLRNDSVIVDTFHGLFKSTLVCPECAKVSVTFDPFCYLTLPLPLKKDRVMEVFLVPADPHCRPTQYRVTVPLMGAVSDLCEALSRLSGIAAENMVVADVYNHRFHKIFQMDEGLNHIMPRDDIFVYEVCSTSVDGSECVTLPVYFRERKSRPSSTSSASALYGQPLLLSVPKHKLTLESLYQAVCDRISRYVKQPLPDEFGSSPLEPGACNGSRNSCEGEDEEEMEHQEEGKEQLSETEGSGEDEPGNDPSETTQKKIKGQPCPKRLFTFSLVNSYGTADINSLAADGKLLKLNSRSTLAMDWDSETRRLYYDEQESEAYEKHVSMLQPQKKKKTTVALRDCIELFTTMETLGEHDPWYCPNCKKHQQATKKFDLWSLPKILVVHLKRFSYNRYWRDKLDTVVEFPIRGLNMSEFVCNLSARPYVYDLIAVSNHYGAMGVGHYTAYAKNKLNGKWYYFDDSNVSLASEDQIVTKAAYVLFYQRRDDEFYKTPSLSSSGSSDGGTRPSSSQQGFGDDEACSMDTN
How it was run: as §1

Measured: log2 ratio of Biotin-Ahx-Ub-VS probe labelling

Chain of USP34 (Q70CQ2 whole entry, the tested form may be a part): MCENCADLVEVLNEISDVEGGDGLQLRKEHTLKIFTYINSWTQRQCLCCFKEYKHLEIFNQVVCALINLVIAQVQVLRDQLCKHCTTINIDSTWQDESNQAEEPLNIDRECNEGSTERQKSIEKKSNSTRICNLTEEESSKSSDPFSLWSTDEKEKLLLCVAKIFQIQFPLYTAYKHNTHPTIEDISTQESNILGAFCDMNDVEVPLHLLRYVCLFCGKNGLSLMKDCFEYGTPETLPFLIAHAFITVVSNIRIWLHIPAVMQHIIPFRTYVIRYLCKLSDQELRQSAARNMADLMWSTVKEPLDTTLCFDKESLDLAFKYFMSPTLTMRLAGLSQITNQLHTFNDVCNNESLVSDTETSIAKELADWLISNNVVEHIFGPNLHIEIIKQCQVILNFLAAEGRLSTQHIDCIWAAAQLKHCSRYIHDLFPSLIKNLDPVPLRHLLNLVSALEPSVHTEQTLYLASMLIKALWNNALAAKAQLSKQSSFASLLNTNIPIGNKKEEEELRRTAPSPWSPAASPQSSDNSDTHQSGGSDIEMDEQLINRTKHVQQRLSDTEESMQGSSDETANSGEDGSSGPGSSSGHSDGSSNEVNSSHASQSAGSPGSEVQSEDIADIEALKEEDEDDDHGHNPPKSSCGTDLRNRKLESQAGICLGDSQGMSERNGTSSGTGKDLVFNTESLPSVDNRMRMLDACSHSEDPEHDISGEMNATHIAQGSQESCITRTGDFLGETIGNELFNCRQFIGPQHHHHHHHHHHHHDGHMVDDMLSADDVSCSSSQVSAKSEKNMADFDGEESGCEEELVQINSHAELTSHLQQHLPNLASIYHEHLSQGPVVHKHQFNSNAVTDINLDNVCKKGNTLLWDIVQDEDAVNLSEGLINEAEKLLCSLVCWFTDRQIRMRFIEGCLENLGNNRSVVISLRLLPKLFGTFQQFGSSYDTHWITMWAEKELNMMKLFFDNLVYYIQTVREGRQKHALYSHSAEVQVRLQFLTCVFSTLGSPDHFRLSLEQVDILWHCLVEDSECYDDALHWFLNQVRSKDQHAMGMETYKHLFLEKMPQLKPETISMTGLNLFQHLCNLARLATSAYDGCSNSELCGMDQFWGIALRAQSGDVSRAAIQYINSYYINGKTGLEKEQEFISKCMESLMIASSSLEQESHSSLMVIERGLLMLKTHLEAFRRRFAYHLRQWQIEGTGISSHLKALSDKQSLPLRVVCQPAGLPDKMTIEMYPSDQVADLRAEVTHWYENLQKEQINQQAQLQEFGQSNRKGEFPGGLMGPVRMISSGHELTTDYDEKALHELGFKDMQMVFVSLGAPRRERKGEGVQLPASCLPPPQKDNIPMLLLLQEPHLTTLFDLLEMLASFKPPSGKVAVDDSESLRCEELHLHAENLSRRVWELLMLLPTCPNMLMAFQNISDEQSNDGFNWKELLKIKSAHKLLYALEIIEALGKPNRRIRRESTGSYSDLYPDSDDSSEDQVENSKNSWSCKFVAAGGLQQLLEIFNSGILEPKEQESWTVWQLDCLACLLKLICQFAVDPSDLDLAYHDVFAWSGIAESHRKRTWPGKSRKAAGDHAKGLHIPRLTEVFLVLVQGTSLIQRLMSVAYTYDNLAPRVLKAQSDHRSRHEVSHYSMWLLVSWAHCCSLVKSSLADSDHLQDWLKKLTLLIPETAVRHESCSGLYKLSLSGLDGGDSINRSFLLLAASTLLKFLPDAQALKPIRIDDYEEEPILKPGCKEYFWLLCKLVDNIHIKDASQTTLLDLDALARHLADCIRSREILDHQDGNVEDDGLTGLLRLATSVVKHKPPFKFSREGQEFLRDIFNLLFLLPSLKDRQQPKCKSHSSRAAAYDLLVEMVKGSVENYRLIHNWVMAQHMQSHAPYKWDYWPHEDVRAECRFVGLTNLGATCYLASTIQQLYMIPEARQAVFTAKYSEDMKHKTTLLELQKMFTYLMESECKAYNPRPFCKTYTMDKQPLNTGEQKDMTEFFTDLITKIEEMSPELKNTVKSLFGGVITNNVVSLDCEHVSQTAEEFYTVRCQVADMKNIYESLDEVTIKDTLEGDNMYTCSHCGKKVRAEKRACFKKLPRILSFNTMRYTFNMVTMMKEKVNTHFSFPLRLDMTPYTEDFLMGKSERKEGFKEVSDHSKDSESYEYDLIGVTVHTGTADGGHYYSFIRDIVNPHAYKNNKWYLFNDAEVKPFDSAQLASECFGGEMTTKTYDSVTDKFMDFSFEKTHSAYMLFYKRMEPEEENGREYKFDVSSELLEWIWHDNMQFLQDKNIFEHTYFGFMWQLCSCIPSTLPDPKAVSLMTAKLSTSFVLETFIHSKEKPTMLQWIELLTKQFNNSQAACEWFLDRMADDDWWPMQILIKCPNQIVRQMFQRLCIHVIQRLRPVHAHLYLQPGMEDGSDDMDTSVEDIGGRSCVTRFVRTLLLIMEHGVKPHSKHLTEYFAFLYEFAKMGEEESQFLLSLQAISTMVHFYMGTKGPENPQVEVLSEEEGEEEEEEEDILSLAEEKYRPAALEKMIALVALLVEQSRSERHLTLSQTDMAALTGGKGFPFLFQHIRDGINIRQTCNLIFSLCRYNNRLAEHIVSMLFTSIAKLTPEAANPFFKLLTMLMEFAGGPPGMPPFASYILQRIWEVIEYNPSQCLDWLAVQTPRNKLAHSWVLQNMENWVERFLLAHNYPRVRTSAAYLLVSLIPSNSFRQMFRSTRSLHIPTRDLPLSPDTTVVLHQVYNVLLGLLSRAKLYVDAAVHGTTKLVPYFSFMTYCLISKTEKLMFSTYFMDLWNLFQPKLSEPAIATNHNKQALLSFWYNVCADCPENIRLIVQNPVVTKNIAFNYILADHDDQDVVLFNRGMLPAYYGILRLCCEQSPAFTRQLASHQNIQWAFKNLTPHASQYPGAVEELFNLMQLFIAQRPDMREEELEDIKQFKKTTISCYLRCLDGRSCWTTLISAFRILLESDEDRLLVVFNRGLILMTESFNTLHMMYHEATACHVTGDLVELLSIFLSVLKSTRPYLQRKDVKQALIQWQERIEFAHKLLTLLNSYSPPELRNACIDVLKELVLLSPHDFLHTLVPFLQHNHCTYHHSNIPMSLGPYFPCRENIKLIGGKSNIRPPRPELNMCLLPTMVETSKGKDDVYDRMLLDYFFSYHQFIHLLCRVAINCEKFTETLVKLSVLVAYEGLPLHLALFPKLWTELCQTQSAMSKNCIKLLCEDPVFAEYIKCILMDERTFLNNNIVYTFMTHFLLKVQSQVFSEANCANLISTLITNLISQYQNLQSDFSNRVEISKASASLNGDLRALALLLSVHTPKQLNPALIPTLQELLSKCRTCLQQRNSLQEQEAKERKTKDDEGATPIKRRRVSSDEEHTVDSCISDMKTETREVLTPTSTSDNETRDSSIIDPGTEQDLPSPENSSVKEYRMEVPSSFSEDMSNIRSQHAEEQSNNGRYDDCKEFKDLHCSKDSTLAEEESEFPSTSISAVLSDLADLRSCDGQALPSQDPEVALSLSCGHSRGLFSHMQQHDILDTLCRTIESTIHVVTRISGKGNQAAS

NC(=O)C(Cc1ccccc1)NC(=O)CCl (stereo not given)
inactive: USP34 -0.217 | USP36 0.0618 | USP38 -0.0263 | USP39 -0.257 | USP4 0.0089
